Screening results (PubChem BioAssay)
CYP2C19 inhib – blocks human cytochrome P450 2C19 | CYP2C19 Supersomes, luciferin-H EGE luminescence, 30 min | inhibition, % at 5 µM | hit rate 21% among 96,000 | AID 778;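 active means CYP2C19 inhibition above a set limit at 5 µM in the primary screen, cut at about 50% in these data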;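 further: plate controls were negative control wells for no effect and 2.5 mM tranylcypromine positive control for full effect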
Target sequence (P33261 whole entry, looked up): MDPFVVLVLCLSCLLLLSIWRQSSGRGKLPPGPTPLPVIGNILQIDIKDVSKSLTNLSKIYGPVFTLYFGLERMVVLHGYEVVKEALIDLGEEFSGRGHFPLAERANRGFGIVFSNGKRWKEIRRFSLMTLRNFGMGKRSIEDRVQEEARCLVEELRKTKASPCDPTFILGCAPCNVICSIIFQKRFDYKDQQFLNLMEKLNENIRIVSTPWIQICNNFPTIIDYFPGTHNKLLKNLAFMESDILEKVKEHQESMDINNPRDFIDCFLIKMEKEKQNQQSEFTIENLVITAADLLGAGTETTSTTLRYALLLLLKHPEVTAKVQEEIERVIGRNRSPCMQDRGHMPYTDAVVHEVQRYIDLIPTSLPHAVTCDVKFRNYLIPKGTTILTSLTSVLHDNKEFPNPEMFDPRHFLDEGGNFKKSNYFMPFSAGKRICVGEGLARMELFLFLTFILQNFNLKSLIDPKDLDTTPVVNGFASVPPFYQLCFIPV
Cav3 T inh – inhibitors of human Cav3.2 T-type calcium channel; B-score at 10 µM; Cav3.2-expressing cells, Fluo-4 calcium fluorescence FDSS; hits give low values; hit rate 4% among 100,000; O95180;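 active means single-dose well whose peak fluorescence ratio is a statistical outlier from its plate by either plate-standardised score or position-corrected B-score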
CYP2C9 inh – blocks human cytochrome P450 2C9 | CYP2C9 Supersomes, luciferin-H conversion, luminescence | P11712 | AID 777 | hit rate 20% among 96,000 | inhibition, % at 5 µM;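 active means blocking of liver enzyme CYP2C9 beyond about 50% at 5 µM, limit read from the data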
CYP2C19 act – cytochrome P450 2C19 (human) activation; 96,000 tested, under 10 active; activation factor at 5 µM; P33261; recombinant CYP2C19, luciferin-H EGE luminescence; hits give high values; 0 = fully inhibited enzyme, 1 = untreated enzyme;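 active means activation factor of at least 2 at 5 µM in the primary screen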;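 further: 0 = wells with 2.5 mM tranylcypromine and 1 = vehicle-only wells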
CYP2C9 act – CYP2C9 (human) activation; activation factor at 5 µM; hit rate 1.4% among 96,000; recombinant CYP2C9, luciferin-H conversion, luminescence; hits give high values; factor 1 = untreated enzyme, 0 = blocked; P11712;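 active means activation factor of 2 or more for CYP2C9 at a 5 µM dose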;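 further: 0 = sulfaphenazole-blocked wells and 1 = vehicle-only wells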
The depositor's hits bear a star; . = no result shown. The list is not random: actives were taken first. Their share in the collection is about 27%.

SMILES	CYP2C19 inhib	Cav3 T inh	CYP2C9 inh	CYP2C19 act	CYP2C9 act
COc1cc(OC)c(NC(=O)CCc2nc(-c3ccc(C)cc3)no2)cc1Cl	48	1.5	78*	0.5	0.2
CC(NC(=O)CCCN1C(=O)c2ccccc2C1=O)c1ccc2c(c1)CCCC2 (stereo not given)	83*	-4.2*	90*	0.2	0.1
Cc1ccc(C(=O)CC2(O)C(=O)N(CN3CCOCC3)c3ccccc32)cc1 (stereo not given)	54*	0.19	8	0.5	0.9
CC(C)c1ccc(CN(C(=O)c2cc3ccccc3oc2=O)C2CCS(=O)(=O)C2)cc1 (stereo not given)	15	-0.019	62*	0.8	0.4
Cc1ccc(C(=O)COC(=O)CNC(=O)Cc2ccccc2)cc1[N+](=O)[O-]	-6	.	-8	1.1	1.1
CCC(C)NC(=O)CSc1nc2ccccc2c(=O)n1CCCC(=O)NCC1CCCO1 (stereo not given)	8	1.9	43	0.9	0.6
Cc1cc2c(cc1C)CSC(c1ccc3ccccc3c1O)SC2	53*	-0.46	92*	0.5	0.1
O=C1C2C(C(=O)N1/N=C/c1cc(Br)cc([N+](=O)[O-])c1O)C1C=CC2C12CC2 (stereo not given)	24	-6*	8	0.8	0.9
Cc1ccc(Nc2c3c(nc4ncnn24)CCC3)cc1	60*	0.39	19	0.4	0.8
CCCCN(C(=O)Cn1nnc2ccccc21)C(C(=O)NCCOC)c1cccs1 (stereo not given)	.	0.55	.	.	.
Clc1cccc(-c2ccc(/C=N/n3cnnc3)o2)c1Cl	.	-0.43	.	.	.
COC(=O)c1c(C)[nH]c(C(=O)CN2CCOCC2)c1C	62*	0.0053	33	0.4	0.7
O=C(NCCc1csc(-c2ccccc2)n1)c1cccs1	-4	-1.2	74*	1	0.3
CCCc1cc(C(=O)N/N=C/c2ccc(CC)s2)c2ccccc2n1	-6	0.053	65*	1.1	0.3
CCCCN(CC)Cc1ccc(CNC(=O)Nc2ccc(OCC)cc2)o1	4	-1.6	12	1	0.9
O=[N+]([O-])c1ccc(Cl)c(/C=N/Nc2nc(N3CCOCC3)nc(N3CCOCC3)n2)c1	19	0.46	12	0.8	0.9
CCN(CC)S(=O)(=O)c1ccc2c(c1)nc(SCC(N)=O)n2-c1ccc(OC)cc1	30	0.23	49	0.7	0.5
CC(C(=O)N1CCN(c2ccc(Cl)cc2)CC1)c1ncc(C(F)(F)F)cc1Cl (stereo not given)	52*	-2.1	29	0.5	0.7
CC1CCCCN1S(=O)(=O)c1ccc(NC(=O)c2cccs2)cc1 (stereo not given)	56*	-1.6	74*	0.4	0.3
COc1ccc(N2CCN(C(=O)CNC(=O)Cn3c(C)cc4ccccc4c3=O)CC2)cc1	-7	0.56	-46	1.1	1.5
O=C(NC1CCCCC1)N1CCC(n2c(=O)[nH]c3ccccc32)CC1	0	-0.21	-16	1	1.2
O=C(O)CN1C(=O)Nc2ccc(Br)cc2C1c1ccccc1 (stereo not given)	10	0.013	11	0.9	0.9
CCN(CC)CCCN1C(=O)C(=O)/C(=C(/O)c2ccc(OC)c(Cl)c2)C1c1ccco1 (stereo not given)	-9	.	1	1.1	1
Cc1cc(C)c(C)c(OCC(=O)N2CCOCC2)c1	67*	1.2	-80	0.3	1.8
COc1ccc2c(c1)-c1c(ssc1=S)C(C)(C)N2C(=O)CSC1=NCCS1	72*	-1.2	73*	0.3	0.3
SMILES	CYP2C19 inhib	Cav3 T inh	CYP2C9 inh	CYP2C19 act	CYP2C9 act
Cc1cc(C)cc(OCC(=O)Nc2ccc(N3CCN(C(=O)c4ccco4)CC3)cc2)c1	16	-1.4	30	0.8	0.7
COc1cccc(C2C3=C(N=C4SCC(=O)N42)c2ccccc2CC3)c1OC (stereo not given)	87*	-0.0025	60*	0.1	0.4
CCOc1cc(NC(=S)Nc2ccccc2)c(OCC)cc1NC(=O)c1ccc(OC)cc1	48	-1.2	69*	0.5	0.3
c1ccc(-n2ncc3c(NCCCN4CCOCC4)ncnc32)cc1	1	0.17	-4	1	1
C=CCn1c(N)cc(=O)nc1SC(C)C(=O)Nc1cccc2ccccc12 (stereo not given)	.	0.48	.	.	.
O=C(Cn1nc(-c2ccccc2)ccc1=O)NCc1ccc2c(c1)OCO2	23	0.54	33	0.8	0.7
Cc1onc(-c2c(F)cccc2Cl)c1C(=O)Nc1cccc(Cn2cccn2)c1	23	-1.2	52*	0.8	0.5
O=C(Nc1ccc(-c2noc(CCc3ccccc3)n2)cc1)c1cccnc1	27	-0.54	55*	0.7	0.5
CCCCOCCCNS(=O)(=O)c1ccccc1	44	0.87	13	0.6	0.9
COc1cc(CN(C(=O)c2ccco2)c2ccc(C)cc2)ccc1O	21	-0.16	49	0.8	0.5
Cc1ccc(C)c(NC(=O)CNS(=O)(=O)c2ccccc2)c1	79*	-0.033	-105	0.2	2.1*
CCc1ccc(C2C(C#N)=C(N)C(C#N)(C#N)C3=CCC(C(C)(C)C)CC32)cc1 (stereo not given)	.	-0.95	.	.	.
C=CCOC(=O)C1=C(C)Nc2nnnn2C1c1cccc(OC)c1OC (stereo not given)	59*	1.1	83*	0.4	0.2
Cc1cc(C)c[n+](CC(=O)c2cc3ccccc3oc2=O)c1	-4	0.91	-8	1	1.1
CCOC(=O)c1cc(C(O)(C(F)(F)F)C(F)(F)F)c(/N=C/N(C)C)o1	4	-2.7	9	1	0.9
CC(NC(=O)NC12CC3CC(CC(C3)C1)C2)C1CCCO1 (stereo not given)	.	0.048	.	.	.
CCOC(=O)N1CCN(S(=O)(=O)c2ccc3c(c2)OCC(=O)N3)CC1	14	-0.053	15	0.9	0.9
O=C1CC(c2ccc3c(c2)OCO3)c2cc3c(cc2N1)OCO3 (stereo not given)	64*	-0.0047	60*	0.4	0.4
CCN(C1CCCCC1)S(=O)(=O)c1ccc(S(=O)(=O)NCc2ccncc2)cc1	84*	-0.27	100*	0.2	0
Cc1cc(NC(=O)COC(=O)[C@H](Cc2c[nH]c3ccccc23)NC(=O)c2ccc(F)cc2)no1	30	-2.3	76*	0.7	0.2
Cc1ccc(Nc2nc(CSc3nnnn3-c3ccccc3)cs2)cc1	35	-4*	-68	0.6	1.7
COC(=O)c1coc(-c2ccc(OC)cc2)c1C(=O)OC	63*	-0.32	19	0.4	0.8
CN(C)c1ccc(-c2ccc([C@H]3[C@@H]4C=CCC[C@@]4(C)C(=O)N3Cc3ccccc3)c(F)c2)cc1	.	-1.2	.	.	.
Cc1cc(Cl)c(S(=O)(=O)N2CCSCC2)cc1OCC(N)=O	26	-0.2	-205	0.7	3*
C=CCN(CCNP(=O)(OCC)OCC)CP(=O)(OCC)OCC	-2	0.56	-3	1	1
SMILES	CYP2C19 inhib	Cav3 T inh	CYP2C9 inh	CYP2C19 act	CYP2C9 act
CCOc1ccccc1NC(=O)N1CCC(NC(=O)c2ccccc2C)CC1	7	-0.93	-132	0.9	2.3*
CCC(Cc1ccccc1)NC(=O)C1CCC(CNc2c(N3CCCC3)c(=O)c2=O)CC1 (stereo not given)	10	0.74	8	0.9	0.9
C=CCOc1ccc(CNC(C)(C)C)cc1OC	25	0.0095	11	0.7	0.9
C=CCSc1nnc2c(n1)OC(c1cccnc1)Nc1ccccc1-2 (stereo not given)	-3	0.74	0	1	1
O=C(CSc1ccc(Cl)cc1)Nc1cccc(NC(=O)c2ccco2)c1	39	-3.2	77*	0.6	0.2
Cc1cc(C(=O)CN2C(=O)NC3(CCCc4ccccc43)C2=O)c(C)n1Cc1cccs1 (stereo not given)	1	-7.4*	44	1	0.6
